Measured values taken from PubChem BioAssay.

Columns and labels:
[1] = biological target: Tumor necrosis factor receptor superfamily member 10B (Homo sapiens) (UniProt O14763); assay: viability loss of caspase-8 NB7 cells with TRAIL – with/without TRAIL, luminescence panel, confirmation (AID 651596); details: NB7 neuroblastoma + caspase-8, TRAIL sensitization, NB7 Caspase-8, with TRAIL, mean of runs, at 10 µM, stronger effect = higher value
[2] = as above; details: NB7 neuroblastoma + caspase-8, without TRAIL, NB7 Caspase-8, without TRAIL, mean of runs, at 10 µM

Sequence of Tumor necrosis factor receptor superfamily member 10B (Homo sapiens) (O14763 whole entry, looked up): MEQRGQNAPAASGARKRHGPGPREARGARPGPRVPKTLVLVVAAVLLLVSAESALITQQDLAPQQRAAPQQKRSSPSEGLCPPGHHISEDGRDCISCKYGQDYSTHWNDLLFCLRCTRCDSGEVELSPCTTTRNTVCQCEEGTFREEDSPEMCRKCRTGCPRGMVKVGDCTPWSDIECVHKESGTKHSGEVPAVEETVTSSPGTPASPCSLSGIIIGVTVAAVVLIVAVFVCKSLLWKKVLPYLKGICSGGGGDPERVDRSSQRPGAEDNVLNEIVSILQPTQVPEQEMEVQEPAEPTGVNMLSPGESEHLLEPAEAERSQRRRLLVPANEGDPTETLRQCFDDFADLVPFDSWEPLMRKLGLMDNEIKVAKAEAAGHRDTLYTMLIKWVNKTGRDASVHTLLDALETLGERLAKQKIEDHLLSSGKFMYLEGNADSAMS

Row | Compound | activity [1] | activity [2]
1 | O=C(CSc1nnc(NC(=O)c2ccccc2)s1)NCC1CCCO1 (stereo not given) | 60.9% | 63.2%
2 | O=C(Nc1ccc2c(c1)OCCO2)Nc1ccc2c(c1)OCO2 | 81.4% | 79.5%
3 | Cc1ccsc1/C=C/c1ccc2ccccc2n1 | 42.2% | 30.9%
4 | COc1ccccc1OCCNC(=O)c1ccc2c(c1)OCCO2 | 41% | 45.9%
5 | Cc1ccc(C(=O)/C=C/Nc2ccccn2)cc1 | 86.9% | 79.8%
6 | CN(NC(=O)c1cccc(Cl)c1)c1nc(-c2ccccc2)nnc1C(F)(F)F | 75.1% | 39.9%
7 | CC(=O)n1cc(N(C(=O)CCl)c2ccc(Cl)cc2)c2ccccc21 | 98.5% | 98.9%
8 | Cc1ccc2nc(-c3sc4nc(C)ccc4c3N)[nH]c2c1 | 23.9% | 7.22%
9 | CN(C(=S)NC(=O)c1ccc(Cl)cc1)C1CCCCC1 | 40.6% | 60%
10 | C=CCN1C=CC(=C/C=C(/C#N)C(=O)OCC)C=C1 | 50.2% | 41.9%
11 | CC(=O)c1c(C)[nH]c(C(=O)Nc2nc(C)cs2)c1C | 80.2% | 82.6%
12 | COC(=O)C12OCC34C(CC5C(C)=C(O)C(=O)CC5(C)C3C(O)C1O)OC(=O)C(OC(=O)C=C(C)C)C24 (stereo not given) | 91% | 96.2%
13 | O=C(NCc1cc(C(F)(F)F)ccc1Cl)c1cccc2c1C(=O)c1ccc(N3CCC(N4CCCCC4)CC3)cc1S2(=O)=O | 93% | 93.6%
14 | O=C(N/N=C\c1ccc(CNS(=O)(=O)c2ccc(Cl)cc2)o1)C(=O)Nc1ccc(Oc2ccccc2)cc1 | 79.5% | 91.1%
15 | Nc1c2c(nc3sc4c(c13)CCCCC4)CCCCC2 | 48.1% | 47.8%
